From the supplement of paper PMC13380429

System: Vero E6 infected with SARS-CoV-2
Test: inhibition of SARS-CoV-2 cytopathic effect; higher = more antiviral protection, active = above 15
Settings: 48 h

Measured: inhibition of SARS-CoV-2 cytopathic effect

CC[C@@H]1C(=O)OC[C@@H]1Cc1cncn1C [pilocarpine]
inactive: 1 nM 0.9% | 8.33 nM 1.12% | 100 nM 1.22% | 833.33 nM 3.49% | 10000 nM 3.05%

CCn1c(N)c(C(=O)NC)c(=O)c2ccc(C#C[C@@](C)(O)COC)nc21
inactive: 1 nM 0.13% | 8.33 nM -0.62% | 100 nM -1.69% | 833.33 nM 0.68% | 10000 nM 6.9%

COc1cccc(OC)c1-c1cc(C(=O)N[C@@H](CC(C)C)C(=O)O)nn1-c1ccnc2cc(Cl)ccc12
inactive: 1 nM 2.48% | 8.33 nM 1.4% | 100 nM -0.45% | 833.33 nM -0.64% | 10000 nM -0.46%

N#Cc1ccccc1-c1cc(-c2ccccn2)cn(-c2ccccc2)c1=O [Perampanel]
inactive: 1 nM 2.02% | 8.33 nM 0.93% | 100 nM 4.1% | 833.33 nM -0.14% | 10000 nM -5.2%

COCCOC(=O)C1=C(C)NC(C)=C(C(=O)OC/C=C/c2ccccc2)C1c1cccc([N+](=O)[O-])c1 (stereo not given) [cilnidipine]
inactive: 1 nM -1.01% | 8.33 nM -0.52% | 100 nM 0.89% | 833.33 nM 0.38% | 10000 nM 7.9%

COc1cccc(CCc2ccccc2OCC[C@@H]2C[C@@H](O)CN2C)c1
inactive: 1 nM 2.39% | 8.33 nM 4.9% | 100 nM 14.7% | 833.33 nM -9.02% | 10000 nM -0.59%

Cc1cn2nc([C@@H]3CCCCN3C(=O)c3cc(Cl)ccc3NS(C)(=O)=O)cc2nc1N1CC[C@H](N)C1 [presatovir]
inactive: 1 nM 2.31% | 8.33 nM 0.48% | 100 nM -1.98% | 833.33 nM -1.96% | 10000 nM -4.09%

CCN(C(=O)c1c(O)c2c(Cl)cccc2n(C)c1=O)c1ccccc1 [laquinimod]
inactive: 1 nM 1.55% | 8.33 nM -0.45% | 100 nM 0.71% | 833.33 nM -5.3% | 10000 nM -6.25%

Clc1cccc(Nc2nnc(-c3ccccc3)c3ccccc23)c1
inactive: 1 nM 1.65% | 8.33 nM 2.3% | 100 nM 2.13% | 833.33 nM 1.98% | 10000 nM 2.92%

CCCn1c(=O)[nH]c2nc(-c3ccc(S(=O)(=O)O)cc3)[nH]c2c1=O
inactive: 1 nM 0.98% | 8.33 nM -0.31% | 100 nM -0.83% | 833.33 nM 0.97% | 10000 nM 0.55%

Nc1cc(C(F)(F)F)c(-c2nc(N3CCOCC3)nc(N3CCOCC3)n2)cn1
inactive: 1 nM -0.85% | 8.33 nM 5.6% | 100 nM 1.97% | 833.33 nM 1.89% | 10000 nM -3.26%

CN1CCc2nc(C(=O)N[C@@H]3C[C@@H](C(=O)N(C)C)CC[C@@H]3NC(=O)C(=O)Nc3ccc(Cl)cn3)sc2C1 [edoxaban]
inactive: 1 nM -1.16% | 8.33 nM -1.57% | 100 nM -1.51% | 833.33 nM -3.37% | 10000 nM -1.69%

C[C@H](N[C@@H](CCc1ccccc1)C(=O)O)C(=O)N1Cc2ccccc2C[C@H]1C(=O)O [quinaprilat]
inactive: 1 nM -0.56% | 8.33 nM -0.93% | 100 nM -1.42% | 833.33 nM -0.25% | 10000 nM 0.11%

COc1ccc(CCN(C)CCCN2CCc3cc(OC)c(OC)cc3CC2=O)cc1OC [zatebradine]
inactive: 1 nM 0.14% | 8.33 nM 1.94% | 100 nM 1.29% | 833.33 nM 0.25% | 10000 nM -2.07%

C[C@H](CCC(=O)O)[C@H]1CC[C@H]2[C@@H]3CC[C@@H]4C[C@H](O)CC[C@]4(C)[C@H]3C[C@H](O)[C@]12C [deoxycholic-acid]
inactive: 1 nM -0.18% | 8.33 nM 0.25% | 100 nM -1.84% | 833.33 nM -1.15% | 10000 nM -0.42%

COc1ccc2cc(OCC3(C(=O)O)CN(C(=O)c4ccc(F)cc4)C3)ccc2c1
inactive: 1 nM 2.48% | 8.33 nM 0% | 100 nM 1.35% | 833.33 nM 2.44% | 10000 nM 1.77%

Nc1ccn([C@@H]2CS[C@H](CO)O2)c(=O)n1 [lamivudine]
inactive: 1 nM -0.38% | 8.33 nM 0.6% | 100 nM -0.56% | 833.33 nM -0.22% | 10000 nM 4.96%

O=C(CCCN1CC=C(n2c(=O)[nH]c3ccccc32)CC1)c1ccc(F)cc1 [droperidol]
inactive: 1 nM -0.89% | 8.33 nM 3.34% | 100 nM 0.3% | 833.33 nM -0.44% | 10000 nM -2%

Cc1nc2ccc(NC(=O)Nc3ccnc4cccnc34)cc2o1
inactive: 1 nM 0.35% | 8.33 nM 0.06% | 100 nM 2.76% | 833.33 nM -0.56% | 10000 nM -0.97%

Cn1c(=O)[nH]c2ncn(C)c2c1=O [paraxanthine]
inactive: 1 nM 1.63% | 8.33 nM 1.68% | 100 nM 0.01% | 833.33 nM 2.99% | 10000 nM -0.26%

c1ccc(COCCCc2c[nH]cn2)cc1 [proxyfan]
inactive: 1 nM -1.62% | 8.33 nM -1.11% | 100 nM -0.96% | 833.33 nM 0.04% | 10000 nM -3.35%

CCN1CCCC1CNC(=O)c1cc(S(=O)(=O)CC)c(N)cc1OC (stereo not given) [amisulpride]
inactive: 1 nM 2.43% | 8.33 nM -1.75% | 100 nM 0.45% | 833.33 nM -2.32% | 10000 nM -1.76%

COc1c2ccoc2cc2oc(=O)ccc12 [bergapten]
inactive: 1 nM -0.67% | 8.33 nM -0.91% | 100 nM -2.71% | 833.33 nM 3.76% | 10000 nM 14.6%

Nc1ncnc2c1C(=O)N(c1ccc([C@H]3CC[C@H](CC(=O)O)CC3)cc1)CCO2
inactive: 1 nM 4.58% | 8.33 nM 2.44% | 100 nM -0.31% | 833.33 nM 5.58% | 10000 nM 4.43%

[O-][n+]1cccc(CO)c1 [mepiroxol]
inactive: 1 nM 0.82% | 8.33 nM -0.73% | 100 nM 2.65% | 833.33 nM -0.59% | 10000 nM 2.31%

O=C1c2cccc3c2[C@H](CCC3)CN1[C@@H]1CN2CCC1CC2 [palonosetron]
inactive: 1 nM -2.25% | 8.33 nM -0.74% | 100 nM -0.65% | 833.33 nM -0.13% | 10000 nM -0.75%

CCN(CC)CCCC(C)Nc1ccnc2cc(Cl)ccc12 (stereo not given) [chloroquine]
inactive: 1 nM -1.07% | 8.33 nM -2.02% | 100 nM 0.51% | 833.33 nM -0.4% | 10000 nM -1.51%

CN1CCN(CCOc2cc(OC3CCOCC3)c3c(Nc4c(Cl)ccc5c4OCO5)ncnc3c2)CC1 [saracatinib]
inactive: 1 nM 0.37% | 8.33 nM -0.91% | 100 nM 0.04% | 833.33 nM -7% | 10000 nM -12.3%

CC[C@@](C)(Nc1ccnc(-c2c[nH]c3ncccc23)n1)C(=O)NCC(F)(F)F [decernotinib]
inactive: 1 nM -1.03% | 8.33 nM 0.41% | 100 nM -0.04% | 833.33 nM 1.86% | 10000 nM 2.32%

C[C@]12CCC(=O)C=C1CC[C@@H]1[C@@H]2CC[C@@]2(C)[C@H]1CC[C@]2(O)C(=O)CO [cortodoxone]
inactive: 1 nM -0.53% | 8.33 nM -0.71% | 100 nM 1.21% | 833.33 nM 0.07% | 10000 nM -1.41%

Cc1ccccc1N1CCN(CCc2nnc3n2CCCC3)CC1 [dapiprazole]
inactive: 1 nM -2.9% | 8.33 nM -2.22% | 100 nM 0.65% | 833.33 nM -0.37% | 10000 nM 0.44%

CC(SC(=O)c1cccs1)C(=O)NCC(=O)O (stereo not given) [stepronin]
inactive: 1 nM 2.01% | 8.33 nM -0.48% | 100 nM 1.48% | 833.33 nM 0.5% | 10000 nM -1.74%

c1ccc2c(CC3=NCCN3)cccc2c1 [naphazoline]
inactive: 1 nM 1.08% | 8.33 nM 0.66% | 100 nM 0.05% | 833.33 nM 2.24% | 10000 nM 0.73%

CC(C)n1nc(C#Cc2ccccc2)c2c(N)ncnc21
inactive: 1 nM 0.9% | 8.33 nM -1.43% | 100 nM -4.23% | 833.33 nM 0.67% | 10000 nM 3.02%

COc1c(N2CCNC(C)C2)c(F)cc2c(=O)c(C(=O)O)cn(C3CC3)c12 (stereo not given) [gatifloxacin]
inactive: 1 nM -0.1% | 8.33 nM 1.9% | 100 nM 0.16% | 833.33 nM 0.37% | 10000 nM -2.52%

CC(C)C[C@H](NC(=O)OCc1ccccc1)C(=O)N[C@@H](C[C@@H]1CCNC1=O)C(O)S(=O)(=O)O (stereo not given in full) [GC376 sodium]
active: 10000 nM 70.6%
inactive: 1 nM 0.45% | 8.33 nM -0.81% | 100 nM 0.28% | 833.33 nM -0.83%

Cc1cc2c(N3CCCC3)nc(N3CCCC3)nc2n1C
inactive: 1 nM 1.39% | 8.33 nM 5.02% | 100 nM 4.75% | 833.33 nM 3.21% | 10000 nM 3.47%

COc1cccc2c1C(=O)c1c(O)c3c(c(O)c1C2=O)C[C@@](O)(C(C)=O)C[C@@H]3O[C@H]1C[C@H](N)[C@H](O)[C@H](C)O1 [daunorubicin]
inactive: 1 nM 0.05% | 8.33 nM 0.64% | 100 nM 1.14% | 833.33 nM 4.26% | 10000 nM -16.6%

Cc1cc(I)ccc1Nc1c(C(=O)NOCC2CC2)cc(F)c(F)c1F
inactive: 1 nM 0.41% | 8.33 nM 5.24% | 100 nM 7.71% | 833.33 nM -0.67% | 10000 nM -4.88%

COc1ccc(-c2cc(=O)c3c(O)c(OC)c(O)cc3o2)cc1OC [eupatilin]
inactive: 1 nM 1.23% | 8.33 nM -0.46% | 100 nM 0.38% | 833.33 nM 1.92% | 10000 nM 2.58%
